Test results published in PubChem BioAssay AID1671190 (National Center for Advancing Translational Sciences (NCATS), 2021).
Values joined by “and” are separate entries in the source; they are usually repeats but may differ in a detail not shown here. Identical values can stand only once. The whole screen tested about 580,000 compounds, of which about 6,100 (1.1%) were called active. Inconclusive results (about 15%) are left out. Shown is part of a subset that was picked to be rich in actives. A call without a number means that no potency is given here. Values without a mark were called inactive. The call rests on the fitted dose curve; in most records, active means well fitted inhibition curve with a large enough effect; inconclusive means small, poorly fitted or top-dose-only effect, or another doubt; inactive means no such curve, though single readings can be large or run the other way.

Molecular target: Polyunsaturated fatty acid lipoxygenase ALOX12 (Homo sapiens) (UniProt P18054)
Experiment: Primary qHTS assay for inhibitors of human arachidonate 12S-lipoxygenase (ALOX12): Round 2
Settings: purified 12hLO, xylenol orange hydroperoxide absorbance; series mostly up to 108 µM
In short: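 Hydroperoxide product was detected by ferrous iron/xylenol orange as the 573 to 405 nm absorbance ratio. Arachidonic acid at 40 uM (final) was turned over for 30 min at room temperature by 150 nM human 12hLO, pH 7.0 Hepes buffer, after 15 min compound preincubation.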
Potency means the concentration at half of the fitted maximal effect.

Sequence of Polyunsaturated fatty acid lipoxygenase ALOX12 (Homo sapiens) (P18054 whole entry, looked up): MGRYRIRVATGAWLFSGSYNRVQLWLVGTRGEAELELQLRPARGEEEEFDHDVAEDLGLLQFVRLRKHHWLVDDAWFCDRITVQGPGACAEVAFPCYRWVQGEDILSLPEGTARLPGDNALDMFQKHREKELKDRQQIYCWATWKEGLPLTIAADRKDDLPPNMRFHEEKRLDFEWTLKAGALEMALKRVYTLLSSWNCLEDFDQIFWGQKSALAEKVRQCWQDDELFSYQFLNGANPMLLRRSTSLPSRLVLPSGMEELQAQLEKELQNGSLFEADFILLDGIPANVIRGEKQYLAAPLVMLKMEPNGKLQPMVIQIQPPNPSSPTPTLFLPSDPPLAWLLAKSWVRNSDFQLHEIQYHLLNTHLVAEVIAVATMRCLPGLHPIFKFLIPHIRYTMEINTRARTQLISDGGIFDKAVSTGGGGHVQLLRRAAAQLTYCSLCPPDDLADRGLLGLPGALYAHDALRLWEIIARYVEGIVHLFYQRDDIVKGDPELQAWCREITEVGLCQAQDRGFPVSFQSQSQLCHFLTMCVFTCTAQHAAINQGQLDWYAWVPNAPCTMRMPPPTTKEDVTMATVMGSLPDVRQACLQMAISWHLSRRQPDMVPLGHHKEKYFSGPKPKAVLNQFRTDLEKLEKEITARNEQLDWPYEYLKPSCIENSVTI

Row | SMILES | Potency | activity change, negative = inhibition
1 | COc1ccccc1NC(=O)C(=O)NCc1ccccc1 | inactive | –
2 | NCCC(=O)Nc1ccccn1 | inactive | –
3 | CCC(=O)Oc1ccc2cc(-c3ccccc3)c(=O)oc2c1 | inactive | –
4 | Cc1ccc(-c2cn3nc(N4CCCC(C(=O)NCCc5cccs5)C4)sc3n2)cc1 (centres undefined) | inactive | –
5 | N#Cc1ccc(OCC(=O)Nc2nc(-c3ccccn3)cs2)cc1 | 17.8 µM (active) | –
6 | O=C(CCC1CCN(S(=O)(=O)c2ccccc2)CC1)NCCc1ccccc1 | inactive | –
7 | CCOc1ccc(C(=O)N(CCN(C)C)CC(=O)OC(C)(C)C)cc1 | inactive | –
8 | CCOC(=O)C(NS(=O)(=O)c1ccc(C)cc1)(C(F)(F)F)P(=O)(OCC(C)C)OCC(C)C (centres undefined) | 39.8 µM (active) | –
9 | CCN(CC)CCC(=O)Nc1c(C(=O)OC)[nH]c2ccccc12 | inactive | –
10 | CCCc1cc(=O)[nH]c(SCc2ccc(C#N)cc2)n1 | inactive | –
11 | Cc1cc(C)n(CCC(=O)NCC2CCN(c3cc(-c4ccc(F)cc4)[nH]n3)CC2)n1 | inactive | –
12 | CCN(CC)c1nc2ccccc2nc1C(=O)Nc1cc(OC)ccc1OC | inactive | –
13 | Oc1c(Br)cc(/C=N/NC(=S)NCC2CCCO2)cc1Br (centres undefined) | inactive | –
14 | CC(C)Oc1ccc(-c2cc(C(=O)NCc3ccncc3)c3ccccc3n2)cc1 | inactive | –
15 | CCOC(=O)/C=C/c1ccc(N)cc1 | inactive | –
16 | COc1cccc(C2C(C#N)=C(N)OC3=C2S(=O)(=O)N(C)c2ccccc23)c1OC (centres undefined) | inactive | –
17 | Cc1nn2c(c1-c1ccnn1C(C)C)N(C(=O)c1ccc(Oc3ccccc3)cc1)CCC2 | inactive | –
18 | CCC(=O)Nc1ccc2nc(-c3ccccc3C)oc2c1 | inactive | –
19 | COc1ccccc1C(=O)N1CCCN(CCc2ccccc2)c2ccccc21 | inactive | –
20 | CN(C)C[C@@H]1CN(C)C[C@H]1NS(=O)(=O)c1cccc(C(F)(F)F)c1 | inactive | –
21 | O=C(Nc1ccccc1F)c1ccc2c(c1)n(Cc1ccccc1)c(=O)c1ccnn12 | inactive | –
22 | N#CC1CCN(C(=O)c2nc(-c3ccc(Cl)cc3)c3ccccn23)CC1 | inactive | –
23 | COc1cccc2cc(S(=O)(=O)c3ccc(Cl)c(Cl)c3)c(=O)oc12 | inactive | –
24 | c1ccc2c(c1)C(=NC1CCCCC1)NC2=NC1CCCCC1 | 31.6 µM (active) | –
25 | Cc1occc(=O)c1OCc1noc(C(=O)NCc2ccc(Cl)cc2)n1 | inactive | –
26 | COc1ccccc1CNC(=O)c1cc(-c2cc(Cl)ccc2C)n[nH]1 | inactive | –

Row | SMILES | Potency | activity change, negative = inhibition
27 | Cc1ccccc1CN(C)C(C)c1nc(-c2cccs2)no1 (centres undefined) | inactive | –
28 | N#Cc1cccc(-c2ccc3ncnc(NCc4cccs4)c3c2)c1 | 50.1 µM (active) | –
29 | COCCCNC(=O)CCn1ccc2cc(S(=O)(=O)N3CCCCC3)ccc21 | inactive | –
30 | CCCCCCSc1ccc([C@@H]2[C@H]3C(=O)N(CC)C(=O)[C@H]3[C@]3(C(=O)OC)CCCCN23)cc1 | inactive | –
31 | CC(Sc1ccccn1)C(=O)Nc1cccc(Cl)c1 (centres undefined) | inactive | –
32 | CC(=O)NC(NC(=S)Nc1c(C)n(C)n(-c2ccccc2)c1=O)C(Cl)(Cl)Cl (centres undefined) | inactive | –
33 | CCOc1ccccc1NC(=O)c1cnc2ccccc2n1 | inactive | –
34 | CCc1ccc(NC(=O)Cc2nc(-c3c(N)n(C)c(=O)n(C)c3=O)cs2)cc1 | inactive | –
35 | CC(C)Oc1ccc(NC(=O)c2ccc(Cl)cc2)cc1 | inactive | –
36 | O=C(Nc1ccc(Cl)cc1)c1csc([C@@H]2O[C@H](CO)[C@H](O)[C@H](O)[C@H]2O)n1 | inactive | –
37 | O=C(CSc1nc2ccc(NC(=O)c3ccc(F)cc3)cc2s1)NC1CCCCC1 | 3.98 µM (active) | –
38 | O=C(O)C(c1ccccc1)N1C(=O)/C(=C\c2ccc(-c3cccc(Cl)c3)o2)SC1=S (centres undefined) | 2 µM (active) | –
39 | O=C(O)c1cccc(-c2ccccn2)c1 | – | 6.18% [at 12.5 µM] and -0.515% [at 12.5 µM]
40 | COc1ccc(NC(C)=O)cc1NC(=O)CCn1cnc2c1c(=O)n(C)c(=O)n2C | inactive | –
41 | Cc1ccc(C)c(NC(=S)NNC(=S)Nc2ccc(C(C)C)cc2)c1 | 35.5 µM (active) | –
42 | O=C(NNC1CC(=O)N(c2cccc(Cl)c2)C1=O)c1cccnc1 (centres undefined) | inactive | –
43 | Cc1cc(OC(C)C(=O)Nc2sc3c(c2C(N)=O)CCCC3)ccc1Cl (centres undefined) | inactive | –
44 | CS(=O)(=O)c1ccc(C(=O)NNC(=O)c2cccs2)cc1 | inactive | –
45 | CCOC(=O)CSc1ncn(-c2nc(NC(C)(C)C)nc(N(C)C)n2)n1 | inactive | –
46 | CCNC(=O)CN(c1ccc(C)cc1)S(=O)(=O)c1ccc(SC)cc1 | inactive | –
47 | Cc1ccc(S(=O)(=O)N2CCN(C(=O)c3cccs3)CC2)cc1 | inactive | –
48 | COc1cc(Cl)c(C)cc1NC(=O)[C@@H]1CCCN1C(=O)c1cccs1 | inactive | –
49 | Cc1cc(C)c2sc(NC(=O)c3ccc(S(=O)(=O)N4CCCC4)cc3)nc2c1 | inactive | –
50 | COc1ccccc1C(=O)OCc1ccc(F)cc1 | inactive | –
51 | S=C(NCCCc1cnc[nH]1)NCCCN(Cc1ccc(Cl)c(Cl)c1)c1ccc(Br)cn1 | 22.4 µM (active) | –
52 | Cc1oc2cc(OCC(=O)N3CCCCCC3)ccc2c(=O)c1-c1ccc(Cl)cc1 | inactive | –

Row | SMILES | Potency | activity change, negative = inhibition
53 | COCc1nc(CCNC(=O)CCc2ccccc2)no1 | inactive | –
54 | C[C@H]1CN(C(=O)Nc2ccc(F)cc2)C[C@@H]1c1nc(-c2ccccc2)no1 | inactive | –
55 | COc1cc(/C=C/c2nc3ccccc3s2)ccc1OC(F)F | inactive | –
56 | O=C(O)COc1ccc2c(=O)c(Oc3ccc(Cl)cc3)coc2c1 | 12.6 µM (active) | –
57 | CCOc1ccc(Cl)cc1-c1cc(C(=O)NCc2cccs2)[nH]n1 | inactive | –
58 | Cc1nc2cnc(N3CCNCC3)nc2n(CCc2ccccc2)c1=O | inactive | –
59 | CCc1nn2c(=O)cc(CNc3cc(F)ccc3F)nc2s1 | inactive | –
60 | COc1ccc(C(=O)N/N=C2\CCS(=O)(=O)c3ccc(F)cc32)cc1OC | inactive | –
61 | Clc1ccccc1CSc1nnc(-c2ccco2)c(-c2ccco2)n1 | 3.55 µM (active) | –
62 | CCNC(=O)CN1CCCN(C(=O)CCCc2c[nH]c3ccccc23)CC1 | inactive | –
63 | Cc1cc(S(=O)(=O)N2CCCC2c2nnc3ccccn23)ccc1Br (centres undefined) | inactive | –
64 | O=C1CC(c2ccccc2)C(c2ccccc2)=NN1 (centres undefined) | inactive | –
65 | COc1cc(C2C(C(=O)c3ccc(C)o3)=C(O)C(=O)N2CCc2ccccc2)ccc1O (centres undefined) | 35.5 µM (active) | –
66 | CCn1c(SCC(=O)Nc2sc(C)c(C)c2C#N)nnc1C1CC1 | inactive | –
67 | COc1ccc(C(=O)NCCSc2ccccc2C)cc1 | inactive | –
68 | COC(=O)C1=C(C)Nc2nc3ccccc3n2C1c1cc(OC)c(O)c(OC)c1 (centres undefined) | inactive | –
69 | Cc1nonc1OCCNC1CCC2(CCNCC2)CC1 | inactive | –
70 | CCc1ccc(-c2ccccc2)nc1-c1ccccc1 | inactive | –
71 | COc1ccc(-c2noc([C@@H](C)NCc3ccc(F)cc3)c2C(=O)O)cc1 | inactive | –
72 | O=C(NC(c1ccccc1)c1cc2ccccc2o1)C1CCCC1 (centres undefined) | inactive | –
73 | Cc1ccc(-c2nnc(SCc3ncc(-c4ccccc4)o3)o2)cc1 | inactive | –
74 | Cc1ccc(NC(=S)NCCc2ccc(Cl)cc2)c(C)c1 | 35.5 µM (active) | –
75 | O=C(CN(Cc1ccc(Br)cc1)S(=O)(=O)c1ccccc1)NCc1ccncc1 | inactive | –
76 | CN1Cc2ncnc(NCc3cccs3)c2CN(c2ccccc2)C1=O | inactive | –
77 | CCn1ncc(N2CCC(NC(=O)c3ccc(OC(C)C)cc3)CC2)cc1=O | inactive | –
78 | C(=N\N=C(c1ccccc1)c1ccccc1)/c1cn[nH]c1-c1ccccc1 | inactive | –

Row | SMILES | Potency | activity change, negative = inhibition
79 | Cc1nc2sc(C(=O)OCC(=O)Nc3cccc(C(F)(F)F)c3)c(C)c2c(=O)[nH]1 | inactive | –
80 | CC(C)NC(=O)N1Cc2[nH]cnc2C[C@H]1c1nc(-c2ccc(Cl)cc2)no1 | 14.1 µM (active) | –
81 | Cc1cccc(-c2nc3cnccn3c2NCCC(=O)N2CCCCCC2)c1 | inactive | –
82 | CN1c2ccc(C=O)c3c(C=O)ccc(c23)N(C)C1(C)C | 28.2 µM (active) | –
83 | Cc1cc(S(=O)(=O)N2CCCN(C)c3ccccc32)ccc1F | inactive | –
84 | O=C(c1ccco1)N1CCC2(CC1)CC(N(Cc1ccccc1)C1CC1)CCO2 (centres undefined) | inactive | –
85 | Cn1nnnc1SCCNCc1ccc(Cl)c(Cl)c1 | inactive | –
86 | O=[N+]([O-])c1cccc(-c2noc([C@@H]3C[C@@H](O)CN3Cc3cccnc3)n2)c1 | inactive | –
87 | O=C(Cc1cccc2ccccc12)NCCc1cccc2cccnc12 | inactive | –
88 | Fc1ccccc1COc1ccc(-c2nnco2)cc1 | inactive | –
89 | CCOc1ccc(C(=O)NCc2n[nH]c(=O)c3ccccc23)cc1OCC | inactive | –
90 | Cc1ccc(NC(=O)c2c(NC(=O)CCC(=O)O)sc3c2CCCCC3)cc1 | 20 µM (active) | –
91 | C=CC(=O)c1ccc2ccccc2c1 | 17.8 µM (active) | –
92 | CC1CCCCC1NC(=O)CSc1nnc(-c2ccncc2)n1CCCN(C)C (centres undefined) | 0.355 µM (active) | –
93 | CCN1C(=O)[C@@H]2[C@@H](c3ccc(-c4ccc(OC)cc4)c(OC)c3)N3CCC[C@@]3(C(=O)OC)[C@@H]2C1=O | inactive | –
94 | Cn1c(=O)c2c(nc(Cl)n2CC(=O)N(C2CCCC2)C2CCS(=O)(=O)C2)n(C)c1=O (centres undefined) | inactive | –
95 | COc1cc(/C=C2/NC(=O)NC2=O)ccc1OCc1ccccc1F | inactive | –
96 | COc1cccc(CC(=O)N2CCC3(CC2)N=C(c2ccc(Cl)cc2)NO3)c1 | inactive | –
97 | CC(C(=O)NC(=O)NC1CCCCC1)n1cnc2c1c(=O)n(C)c(=O)n2C (centres undefined) | inactive | –
98 | CSc1ccccc1NC(=O)C(C)Nc1ccc2c(c1)CCN2C(C)=O (centres undefined) | inactive | –
99 | COc1ccc(C)cc1S(=O)(=O)N1CCN(S(=O)(=O)c2cc(C(=O)O)ccc2C)CC1 | 15.8 µM (active) | –
100 | CCc1ccc(CN(C)C(=O)Cn2cnc3c2c(=O)n(C)c(=O)n3C)cc1 | inactive | –
101 | O=C(COc1ncnc2ccccc12)Nc1cc(F)ccc1F | inactive | –
102 | CC(=O)c1c(SCC(=O)Nc2ccc(F)cc2)nc(=O)[nH]c1C | inactive | –
103 | COc1ccc(C2C(C#N)=C(N)N(c3ncn[nH]3)C3=C2C(=O)CCC3)cc1 (centres undefined) | inactive | –
104 | N#Cc1cccc(NC(=O)CSc2nnc(Cc3ccccc3)o2)c1 | inactive | –
